Calls of active or inactive are those of the source. How the source made its calls: active means hit-call score of the fitted dose curve at least 0.9, where 1 is the maximum; inactive means score below 0.9.

Broadly, the AC50 is the concentration giving half of the maximal activity seen.

Read-out in this assay: NAD(P)H dehydrogenase [quinone] 1 (NQO1), NQO1 (gene 1728)
The assay is described as follows: LTEA_HepaRG_NQO1: Life Technologies and Expression Analysis (LTEA) Assay for NAD(P)H dehydrogenase [quinone] 1 (NQO1) using HepaRG (AID 2283526). Conditions: mRNA level, 48 h; actives raise or lower the signal. The protocol: LTEA_HepaRG is a cell based, multiplexed-readout assay that uses HepaRG, a human liver cell line, with measurements taken at 48 hours after chemical dosing on a 96-well plate.LTEA_HepaRG_NQO1 is one of 102 assay component(s) measured in the LTEA HepaRG cell culture assay. It is a marker of Diseases associated with NQO1 include Tardive Dyskinesia and Childhood Leukemia.Data from the assay component LTEA_HepaRG_NQO1 was analyzed into 1 endpoint. This assay endpoint, LTEA_HepaRG_NQO1, was analyzed with bidirectional fitting relative to DMSO as the negative control and baseline of activity. Using a type of inducible reporter, measures of mRNA induction for gain or loss-of-signal activity can be used to understand regulation of transcription factor activity. To generalize the intended target to other relatable targets, this assay endpoint is annotated to the oxidoreductase intended target family, where the subfamily is quinone-acceptor.
A total of 1060 chemcials from the ToxCast library were tested in eight-point concentration-response experiments. Cell culture and cytotoxicity assays were conducted at Thermo Fisher Scientific's Custom Services facility (Madison, WI). A single lot of human HepaRG cells (Thermo Fisher Scientific, Frederick, MD) was used for the cell culture experiments. 96-well format collagen type I coated plates of human HepaRG cells were prepared using established methods. Briefly, cryopreserved HepaRG cells were thawed, plated at a density of approximately 100,000 cells/well in HepaRG Thaw, Plate, and General Purpose media (HPRG770, Thermo Fisher Scientific), and incubated for 48 hours. 0.5% DMSO was selected as vehicle control to balance the requisite need of DMSO in HepaRG cultures to maintain differentiation (for example, baseline metabolism, proportions of hepatocytes vs. cholangiocytes), while enabling further hepatic receptor pathway activation (for example, PXR and CAR) in response to chemical exposure. 48 hours after plating, the culture medium was replaced with HepaRG Serum-Free Incudtion Media. Cells were exposed to each test chemical in duplicate and maintained in CO2 incubators for another 48 hours. Chemical plates were thawed to room temperature and 200x concentrations of treatment groups were prepared. 8-point conentration-reponse curves were made with the highest exposure at 100 uM, followed by half-log dilutions, all in 0.5% DMSO. Each test plate contained variouse controls, induction positive controls (1mM phenobarbital), cytotoxicity positive controls ([…] aflatoxin B1), vehicle controls (0.5% DMSO), and total lysis controls (0.5% DMSO). Cell morphology images were taken using an Essen IncuCyte FLR automated microscope, with six 96-well plates imaged in about 24 minutes. Images were captured and exported and JPEG files. Spent culture media was transfered to black-well plates for the LDH assay, and remaining media was sorted at -80 C for later use. Cells were treated with RLT buffer and frozen until shipped for gene expression analysis. Total RNA was isolated from the cell suspension in 75 uL of Buffer RLT (Qiagen, Germantown, MD 20874) by Quintiles/Expression Analysis (Durham, NC) using a custom isolation procedure. Total RNA from each plate well was transferred to a preamplification plate. Fluidigm's 96.96 Dynamic ArrayTM (Fluidigm, Amsterdam, the Netherlands) technology was used for gene expression analyses by quantitative reverse transcription polymerase chain reaction (qRT-PCR, performed by Quintiles/Expression Analysis, Durham, NC)89. Standard TaqManTM Assays (Applied Biosystems/ThermoFisher Scientific, Foster City, CA) were used to assess the expression of 93 genes selected based on their selectivity and sensitivity to important hepatic receptors known to be modulated by environmental chemicals; importance in human hepatocyte functionality; and hepatotoxicity. […]
On to `Cc1ccccc1N`, for which the outcome was inactive. Same read-out and setting: next, `CCC(C)(C)c1ccc(O)c(C(C)(C)CC)c1`: “inactive”.

As to `Oc1cccc2cccnc12`, the compound was classed as inactive. Consider `CC(=O)[O][Hg][c]1ccccc1`, for which the half-maximal activity concentration (AC50) was 12.3 µM (active). In the case of `CC(C)(OO)c1ccccc1`, the outcome was inactive. Still for that read-out and setting: next, `CCC(=O)C(CC(C)N(C)C)(c1ccccc1)c1ccccc1` (stereo not given): “inactive”; `C[C@]12CCC(=O)C[C@@H]1CC[C@@H]1[C@@H]2CC[C@]2(C)[C@@H](O)CC[C@@H]12`: “inactive”.

Turning to `CN(C)N=O`, the result was inactive. On to `Cn1sc(Cl)cc1=O`, for which the result was inactive. For the compound `O=C(O)C(F)(F)C(F)(F)C(F)(F)C(F)(F)C(F)(F)C(F)(F)C(F)(F)C(F)(F)C(F)(F)C(F)(F)F`, the compound was classed as inactive. For the compound `CCCCCCCCc1ccc(O)cc1`, the result was inactive. Take `O=C(Nc1ccc2[nH]ccc2c1)c1cc2cc(F)ccc2n1Cc1cccc(F)c1`: the compound was called inactive.

On to `ClC1(Cl)C2(Cl)C3(Cl)C4(Cl)C(Cl)(Cl)C5(Cl)C3(Cl)C1(Cl)C5(Cl)C24Cl` (stereo not given), for which the outcome was inactive. Regarding `O=C(O)C(Cl)(Cl)Cl`, the outcome was inactive. Same read-out and setting: in the case of `COc1cc(-c2ccc(N)c(OC)c2)ccc1N` it was “inactive”; in that of `CCOP(=S)(OCC)Oc1nc(Cl)c(Cl)cc1Cl`, “inactive”. The same measure, in the same setting: next, `O=C(O)C(F)(F)C(F)(F)C(F)(F)C(F)(F)C(F)(F)C(F)(F)F`: “inactive”. Take `O=[N+]([O-])c1ccc(O)c([N+](=O)[O-])c1`: the AC50 was 12.7 µM (active).

`C[C@@H]1C[C@@H]([C@H](O)CC2CC(=O)NC(=O)C2)C(=O)[C@@H](C)C1`: the concentration at half-maximal activity (AC50) was 29.3 µM (active). Take `CCOP(=S)(OCC)SCSP(=S)(OCC)OCC`: the result was inactive. As for `C=C(C)C(=O)[O][Sn]([CH2]CCC)([CH2]CCC)[CH2]CCC`, the concentration at half-maximal activity (AC50) was 9.2 µM (active). Consider `CCN1CCC2(CC1)COc1cc3c(cc12)N(C(=O)c1ccc(-c2ccc(-c4nnc(C)o4)cc2C)cc1)CC3`, for which the outcome was inactive. With `CC(C)(c1ccccc1)c1ccc(O)c(C(C)(C)c2ccccc2)c1`, the result was inactive. Still for that read-out and setting: next, `CC(C)(C)c1cc(O)ccc1O`: “inactive”; `O=c1[nH]c(=O)[nH]c(=O)[nH]1`: “inactive”. On to `CC12CC1(C)C(=O)N(c1cc(Cl)cc(Cl)c1)C2=O` (stereo not given), for which the compound was classed as inactive. As to `C=CC(=O)OCCCCCC(C)C`, the compound was called inactive. For `NC(=O)O`, the compound was classed as inactive. Consider `CC(C)(C)CC(C)(C)c1ccc(O)cc1`, for which the outcome was inactive.

In the case of `O=C1C2(Cl)C3(Cl)C4(Cl)C(Cl)(Cl)C5(Cl)C3(Cl)C1(Cl)C5(Cl)C24Cl` (stereo not given), the result was inactive.

For the origin of these results see PubChem BioAssay (EPA / NIEHS).
